POLK inh – qHTS for Inhibitors of Polymerase Kappa; DNA polymerase kappa (Homo sapiens), Q9UBT6; purified Pol kappa, fluorescent DNA synthesis assay, 10 min; Potency, µM (series often up to 107 µM), most hits filed as inhibitors; 0.53% of 400,000 active; AID 588579, 2011
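50 nM final substrate added after 15 min RT preincubation of 10 nM Pol kappa with compound; fluorescence read at 0 and 10 min.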
POLH inh – qHTS for Inhibitors of Polymerase Eta; DNA polymerase eta (Homo sapiens), Q9Y253; recombinant Pol eta, fluorescent DNA replication assay; Potency, µM (doses to about 114 µM), most hits filed as inhibitors; 1.2% of 390,000 active; AID 588591, 2011
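Pol eta at 10 nM preincubated with compounds 15 min at room temperature; reaction started with fluorescent substrate (50 nM final) and read kinetically at 0 and 10 min.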
PI5P4Ka inh – qHTS for Inhibitors of phosphatidylinositol 5-phosphate 4-kinase (PI5P4K); Phosphatidylinositol 5-phosphate 4-kinase type-2 alpha (Homo sapiens), P48426; PI5P4Kalpha enzyme, ADP-Glo luminescence, 60 min; active compounds read low; max response, %; 1.2% of 330,000 active; active = max response of -50% or lower; inconclusive = between -30% and -50%; inactive = -30% or higher; note: value at the top dose of about 77 µM
Target sequence (P48426 whole entry, looked up): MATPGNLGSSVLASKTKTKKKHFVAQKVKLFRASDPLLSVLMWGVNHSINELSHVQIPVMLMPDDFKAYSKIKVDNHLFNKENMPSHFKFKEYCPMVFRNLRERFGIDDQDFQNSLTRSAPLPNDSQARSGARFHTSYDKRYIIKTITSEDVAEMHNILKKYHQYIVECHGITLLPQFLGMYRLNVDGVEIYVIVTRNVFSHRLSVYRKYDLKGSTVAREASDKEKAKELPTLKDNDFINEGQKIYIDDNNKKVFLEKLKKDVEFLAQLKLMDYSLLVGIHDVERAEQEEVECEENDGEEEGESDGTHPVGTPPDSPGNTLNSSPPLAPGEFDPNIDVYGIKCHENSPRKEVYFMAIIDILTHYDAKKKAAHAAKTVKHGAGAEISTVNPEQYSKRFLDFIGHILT
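qHTS, 1536-well: enzyme/substrate mix, compound by pin tool, 5 microM ATP final; RT 60 min; ADP-Glo reagents 1 (45 min) then 2 (30 min); luminescence.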
WRN inhibitor – qHTS for Inhibitors of WRN Helicase. WRN helicase unwinding, fluorescent forked duplex, kinetic. Bifunctional 3'-5' exonuclease/ATP-dependent helicase WRN (Homo sapiens), Q14191. 0.46% of 360,000 active. Potency, µM (titrated, usually from 114 µM), usual class: inhibitors; note: nearly all actives have a fitted effect of over 55% in size
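WRN at 20 nM final was preincubated with compound for 15 min at room temperature; reaction started with 100 nM forked duplex oligonucleotide carrying fluorophore and quencher plus 2 mM ATP (final). Unwinding followed kinetically by red fluorescence (ex 525/em 598 nm).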
Pol beta inh – qHTS Assay for Inhibitors of DNA Polymerase Beta. Potency, µM (series often up to 114 µM), actives largely listed as inhibitors. P06746. 1.3% of 340,000 active. Pol beta primer extension/strand displacement, fluorescence kinetic
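Values derive from four-parameter Hill fits of normalized kinetic data: reads at 0 and 10 min following addition of 50 nM substrate to 10 nM Pol beta preincubated 15 min with compound.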
Pol iota inh – qHTS for Inhibitors of Polymerase Iota | Pol iota fluorescent replication assay, 10 min | Potency, µM (series often up to 115 µM), usual class: inhibitors | 1% of 390,000 active | AID 588590, 2011
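Pol iota at 10 nM preincubated 15 min with compounds at room temperature; reaction started with fluorescent substrate, 50 nM final. Fluorescence read kinetically at 0 and 10 min; buffer-only wells as negative control.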
Of the large screens only hits and unclear results are named; the others gave an inactive call. An excerpt weighted towards active compounds, which were near 2.8% of everything screened. Unless noted, calls come from the whole dose curve; as a rule, active = well fitted curve in the direction sought with a large enough effect; inconclusive = small, poorly fitted or top-dose-only effect, or another doubt; inactive = no such curve, though single readings can be large; an effect the other way counts as inactive or inconclusive.

Cc1ccc2oc(=O)c3cc(C(=O)NCCCN4CCCCCC4)sc3c2c1	Pol iota inh 79µM
N#CC1=C2SCN(Cc3ccco3)CN2C(=O)CC1c1ccc(Cl)cc1 (stereo not given)	PI5P4Ka inh inconclusive
Cc1ccc2nc(NC(=O)CSc3nccn3-c3ccc(Cl)cc3)sc2c1	Pol beta inh 25µM, Pol iota inh inconclusive (no result: PI5P4Ka inh, WRN inhibitor)
COc1ccccc1CCNC(=O)CSc1ccc(-c2ccco2)nn1	PI5P4Ka inh inconclusive, Pol beta inh 15.8µM, Pol iota inh inconclusive
Cc1ccc(NC(=O)C2CCCN2C(=O)OCc2ccccc2)cc1F (stereo not given)	POLK inh 79.4µM, Pol iota inh inconclusive
Cc1[nH]n(C(N)=S)c(=O)c1N=Nc1cccc(C(F)(F)F)c1	none
CCN1CCN(C2=CC3=CC(=C(C#N)C#N)CCC3CC2)CC1 (stereo not given)	WRN inhibitor 25µM, Pol iota inh inconclusive
Nc1cc(C(=O)OCC(=O)c2ccc(CC(=O)N3CCOCC3)s2)ccc1Cl	POLK inh inconclusive, POLH inh 28.2µM, PI5P4Ka inh -52.3, Pol iota inh 12.6µM (no result: Pol beta inh)
COC(=O)CCCC1=CC2=CC(=O)C(C)(OC(=O)c3cccs3)C(=O)C2=CN1Cc1ccccc1 (stereo not given)	Pol beta inh inconclusive, Pol iota inh inconclusive
COc1cccc(C(=O)Nc2cccc(C(=O)N3CCOCC3)c2)c1	Pol iota inh 89µM
CCOC(=O)/C=C/c1ccc2c(c1)S(=O)(=O)N(C1CCCC1)[C@H]2CC(=O)OCC	none (no result: POLH inh, PI5P4Ka inh, WRN inhibitor, Pol beta inh)
COc1cc(C(=O)Nc2nnc(-c3sccc3C)s2)cc(OC)c1OC	POLH inh 13µM, WRN inhibitor 50µM
Cn1nnc2c(N3CCN(c4cccc(Cl)c4)CC3)ncnc21	none (no result: PI5P4Ka inh, WRN inhibitor)
CN(C)c1ccc(/C=C/c2c3c(nc4ccccc24)CCCC3)cc1	none (no result: POLH inh, PI5P4Ka inh, WRN inhibitor, Pol beta inh)
O=C(/C=C/c1cccs1)Nc1sc2c(c1C(=O)O)CCCC2	PI5P4Ka inh inconclusive, Pol beta inh inconclusive, Pol iota inh 14µM
CCOC(=O)C1CCN(C(=O)COC(=O)c2ccc([N+](=O)[O-])o2)CC1	POLH inh 79.4µM, Pol iota inh 50.1µM (no result: Pol beta inh)
Cc1ccc(-c2csc(NC(=O)c3ccc(C)o3)n2)cc1	none
CCn1c(C(=O)NCc2ccccc2C)cc2oc3ccccc3c21	none (no result: POLH inh, PI5P4Ka inh, WRN inhibitor)
C[n+]1c(/C=C/c2ccnc3ccccc23)cc(/C=C/c2ccnc3ccccc23)c2ccccc21	Pol iota inh inconclusive (no result: POLH inh, PI5P4Ka inh, WRN inhibitor, Pol beta inh)
NS(=O)(=O)c1ccc(NCCCn2ccnc2)c([N+](=O)[O-])c1	none
CC(C)Oc1ccc(C(=O)N/N=C/c2ccc(-c3ccc(S(=O)(=O)Nc4ncccn4)cc3)o2)cc1	POLK inh 45µM, POLH inh 2.8µM, PI5P4Ka inh inconclusive, WRN inhibitor 50µM, Pol iota inh inconclusive
C=CCOc1ccc(/C=C2/C(=O)ON=C2C)cc1OC	WRN inhibitor inconclusive
Cc1ccc(-n2c(C)cc(/C=C3\SC(=O)NC3=O)c2C)cc1	Pol beta inh inconclusive, Pol iota inh inconclusive
Cc1ccc(-n2nc3c(=O)n(CC(=O)NCc4cccs4)nc(C)c3c2C)cc1	none
Nc1c(Br)cc(/C=C2\C=Cc3ccccc32)cc1Br	none (no result: POLH inh, PI5P4Ka inh, WRN inhibitor, Pol beta inh)
Cc1ccc2c(C(=O)CCl)c(C)[nH]c2c1	POLH inh inconclusive, Pol iota inh 10µM
O=C(CSc1ccc(Br)c2cccc(Cl)c12)Nc1ccc(S(=O)(=O)Nc2nccs2)cc1	POLK inh inconclusive, POLH inh 44.7µM, PI5P4Ka inh inconclusive, WRN inhibitor 35.5µM, Pol beta inh 50.1µM, Pol iota inh inconclusive
O=C(/C=C\c1ccc(O)c(O)c1)O[C@@H]1C[C@](O)(C(=O)O)C[C@@H](O)[C@@H]1O	none (no result: POLH inh, PI5P4Ka inh, WRN inhibitor, Pol beta inh, Pol iota inh)
CC(OC(=O)c1ccc(-n2cnnn2)cc1)C(=O)Nc1ccc(F)c(F)c1F (stereo not given)	POLK inh inconclusive, POLH inh 56µM, Pol iota inh 40µM (no result: Pol beta inh)
Cc1cc(-c2ccccc2)nc(Nc2nc3c(C)cccc3c(=O)[nH]2)n1	POLH inh 45µM (no result: Pol beta inh)
